The whole screen tested about 5,500 compounds, of which about 2,000 (36%) were called active. Inconclusive results (about 18%) are left out. Cut-off read from the data, not from the text of the source: active = normalized growth mostly below about 0.91 (no sharp cut-off); inconclusive = no clear call, values can overlap the other calls; inactive = mostly above about 0.92. This is one part of the list.
Assay: chemical genetic growth profiling, strain panel (AID 1159580);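 note: tested at 20 µM; growth read once vehicle control cultures reached saturation at 30 °C; 1 = growth at the plate median or of vehicle wells; lower values mean less growth of the strain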
Settings: growth OD

Measured: normalized growth

CC(C)[C@@H]1CC[C@@H](C)CC1=O
inactive: S. cerevisiae deletion strains, locus YJR066W, strain TOR1, active compounds read low 0.94 | S. cerevisiae deletion strains, locus YJR075W, strain HOC1, active compounds read low 1.02 | S. cerevisiae deletion strains, locus YKL009W, strain mrt4, active compounds read low 1.01 | S. cerevisiae deletion strains, locus YKL068W, active compounds read low 1.02 | S. cerevisiae deletion strains, locus YKL085W, strain MDH1 (second series), active compounds read low 0.999 | S. cerevisiae deletion strains, locus YKL085W, strain MDH1, active compounds read low 0.999 | S. cerevisiae deletion strains, locus YKL160W, strain elf1, active compounds read low 0.981 | S. cerevisiae deletion strains, locus YKR001C, strain vps1, active compounds read low 0.991 | S. cerevisiae deletion strains, locus YKR026C, strain gcn3, active compounds read low 0.984 | S. cerevisiae deletion strains, locus YKR091W, strain srl3, active compounds read low 0.991 | S. cerevisiae deletion strains, locus YLL001W, strain dnm1, active compounds read low 0.98 | S. cerevisiae deletion strains, locus YLL026W, active compounds read low 0.985 | S. cerevisiae deletion strains, locus YLL041C, strain sdh2, active compounds read low 0.991 | S. cerevisiae deletion strains, locus YLR027C, strain aat2, active compounds read low 0.979 | S. cerevisiae deletion strains, locus YLR039C, strain RIC1, active compounds read low 1.09 | S. cerevisiae deletion strains, locus YLR058C, strain SHM2, active compounds read low 1.02 | S. cerevisiae deletion strains, locus YLR102C, strain apc9, active compounds read low 0.997 | S. cerevisiae deletion strains, locus YLR113W, strain HOG1, active compounds read low 0.967 | S. cerevisiae deletion strains, locus YLR221C, strain rsa3, active compounds read low 1.01 | S. cerevisiae deletion strains, locus YLR258W, strain gsy2, active compounds read low 0.996 | S. cerevisiae deletion strains, locus YLR262C, strain YPT6 (second series), active compounds read low 0.979 | S. cerevisiae deletion strains, locus YLR262C, strain YPT6, active compounds read low 1.14 | S. cerevisiae deletion strains, locus YLR268W, strain sec22, active compounds read low 1.02 | S. cerevisiae deletion strains, locus YLR320W, strain mms22, active compounds read low 1.01 | S. cerevisiae deletion strains, locus YLR330W, strain CHS5, active compounds read low 1.01 | S. cerevisiae deletion strains, locus YLR342W, strain FKS1 (second series), active compounds read low 1.03 | S. cerevisiae deletion strains, locus YLR342W, strain FKS1, active compounds read low 0.995 | S. cerevisiae deletion strains, locus YLR357W, strain rsc2, active compounds read low 0.998 | S. cerevisiae deletion strains, locus YLR370C, strain arc18, active compounds read low 0.983 | S. cerevisiae deletion strains, locus YLR371W, strain rom2, active compounds read low 1 | S. cerevisiae deletion strains, locus YLR384C, strain iki3, active compounds read low 1.01 | S. cerevisiae deletion strains, locus YLR418C, strain cdc73, active compounds read low 1.01 | S. cerevisiae deletion strains, locus YML016C, strain PPZ1, active compounds read low 1.01 | S. cerevisiae deletion strains, locus YML032C, strain rad52, active compounds read low 1.01 | S. cerevisiae deletion strains, locus YML120C, strain ndi1, active compounds read low 0.982 | S. cerevisiae deletion strains, locus YML124C, strain tub3, active compounds read low 0.999 | S. cerevisiae deletion strains, locus YMR058W, strain fet3, active compounds read low 0.989 | S. cerevisiae deletion strains, locus YMR078C, strain ctf18, active compounds read low 1 | S. cerevisiae deletion strains, locus YMR125W, strain sto1, active compounds read low 0.965 | S. cerevisiae deletion strains, locus YMR129W, active compounds read low 1 | S. cerevisiae deletion strains, locus YMR205C, strain PFK2, active compounds read low 1 | S. cerevisiae deletion strains, locus YMR223W, strain ubp8, active compounds read low 1 | S. cerevisiae deletion strains, locus YMR231W, strain pep5, active compounds read low 1 | S. cerevisiae deletion strains, locus YMR263W, strain SAP30, active compounds read low 1.02 | S. cerevisiae deletion strains, locus YMR307W, strain GAS1, active compounds read low 1.02 | S. cerevisiae deletion strains, locus YNL067W, strain RPL9B, active compounds read low 1.03 | S. cerevisiae deletion strains, locus YNL071W, strain lat1, active compounds read low 0.991 | S. cerevisiae deletion strains, locus YNL128W, strain TEP1, active compounds read low 1.02 | S. cerevisiae deletion strains, locus YNL153C, strain GIM3, active compounds read low 1.03 | S. cerevisiae deletion strains, locus YNL183C, strain NPR1, active compounds read low 0.935 | S. cerevisiae deletion strains, locus YNL209W, strain ssb2, active compounds read low 1 | S. cerevisiae deletion strains, locus YNL233W, strain BNI4, active compounds read low 1.04 | S. cerevisiae deletion strains, locus YNL248C, strain rpa49, active compounds read low 0.997 | S. cerevisiae deletion strains, locus YNL250W, strain rad50, active compounds read low 1 | S. cerevisiae deletion strains, locus YNL271C, strain bni1, active compounds read low 1 | S. cerevisiae deletion strains, locus YNL298W, strain CLA4, active compounds read low 0.999 | S. cerevisiae deletion strains, locus YNL307C, strain MCK1, active compounds read low 1.01 | S. cerevisiae deletion strains, locus YNL322C, strain KRE1 (second series), active compounds read low 0.995 | S. cerevisiae deletion strains, locus YNL322C, strain KRE1, active compounds read low 1.01 | S. cerevisiae deletion strains, locus YNR049C, strain mso1, active compounds read low 1 | S. cerevisiae deletion strains, locus YNR052C, strain pop2, active compounds read low 0.991 | S. cerevisiae deletion strains, locus YOL006C, strain TOP1, active compounds read low 1.06 | S. cerevisiae deletion strains, locus YOL012C, strain htz1 0.896 | S. cerevisiae deletion strains, locus YOL147C, strain pex11, active compounds read low 1.01 | S. cerevisiae deletion strains, locus YOR001W, strain rrp6, active compounds read low 1.01 | S. cerevisiae deletion strains, locus YOR061W, strain CKA2, active compounds read low 1.01 | S. cerevisiae deletion strains, locus YOR069W, strain VPS5, active compounds read low 0.999 | S. cerevisiae deletion strains, locus YOR070C, strain gyp1, active compounds read low 0.996 | S. cerevisiae deletion strains, locus YOR080W, strain dia2, active compounds read low 0.99 | S. cerevisiae deletion strains, locus YOR083W, strain WHI5, active compounds read low 0.965 | S. cerevisiae deletion strains, locus YOR106W, strain vam3, active compounds read low 0.98 | S. cerevisiae deletion strains, locus YOR136W, strain idh2, active compounds read low 0.987 | S. cerevisiae deletion strains, locus YOR144C, strain elg1, active compounds read low 1 | S. cerevisiae deletion strains, locus YOR184W, strain ser1, active compounds read low 1.02 | S. cerevisiae deletion strains, locus YOR231W, strain MKK1, active compounds read low 0.955 | S. cerevisiae deletion strains, locus YOR265W, strain rbl2, active compounds read low 0.989 | S. cerevisiae deletion strains, locus YOR270C, strain vph1, active compounds read low 1.01 | S. cerevisiae deletion strains, locus YOR290C, strain snf2, active compounds read low 0.954 | S. cerevisiae deletion strains, locus YOR316C, strain cot1, active compounds read low 1.01 | S. cerevisiae deletion strains, locus YPL051W, strain arl3, active compounds read low 0.998 | S. cerevisiae deletion strains, locus YPL055C, strain LGE1, active compounds read low 1.02 | S. cerevisiae deletion strains, locus YPL078C, strain atp4, active compounds read low 0.969 | S. cerevisiae deletion strains, locus YPL106C, strain sse1, active compounds read low 0.967 | S. cerevisiae deletion strains, locus YPL240C, strain hsp82, active compounds read low 0.996 | S. cerevisiae deletion strains, locus YPL241C, strain CIN2, active compounds read low 1.01 | S. cerevisiae deletion strains, locus YPL256C, strain CLN2, active compounds read low 0.96 | S. cerevisiae deletion strains, locus YPR119W, strain clb2, active compounds read low 1 | S. cerevisiae deletion strains, locus YPR141C, strain kar3, active compounds read low 0.991 | S. cerevisiae deletion strains, locus YPR163C, strain tif3, active compounds read low 1.01 | S. cerevisiae deletion strains, locus YPR167C, strain met16, active compounds read low 0.992 | S. cerevisiae deletion strains, strain wtn01, active compounds read low 0.992 | S. cerevisiae strains, strain wild type, active compounds read low 1.01

Source: PubChem BioAssay AID1159580 (chemical genetic matrix, 2015)
